IMPase inh: membrane-permeable compound that blocks inositol monophosphatase; P97697; CHO-M1 cells, IP1 accumulation, HTRF TR-FRET ratio; inhibition (IP1 accumulation), % at 46.1 µM; 120,000 tested, under 10 active; active means well fitted curve in the direction sought with a large enough effect in the signal ratio, not every such curve was filed as active; inconclusive means small, poorly fitted or top-dose-only effect, or a change in a side signal; inactive means no such curve, though single readings can be large or run the other way; the % refers to the signal ratio;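 further: cells stimulated with carbachol in lithium chloride buffer; plate controls were DMSO basal wells for no effect and reference inhibitor wells for full effect; higher means more IMPase inhibition seen as more IP1 and lower FRET ratio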
Target sequence (P97697 whole entry, looked up): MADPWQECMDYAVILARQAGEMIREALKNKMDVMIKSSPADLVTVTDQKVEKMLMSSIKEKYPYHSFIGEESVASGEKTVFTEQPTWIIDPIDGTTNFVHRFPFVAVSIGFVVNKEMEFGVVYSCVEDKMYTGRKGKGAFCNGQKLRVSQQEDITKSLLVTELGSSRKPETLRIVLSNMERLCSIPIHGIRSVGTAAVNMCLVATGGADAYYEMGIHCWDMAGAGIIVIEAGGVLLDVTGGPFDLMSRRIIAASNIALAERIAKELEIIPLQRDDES
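In this qHTS, compounds (final up to 46 uM) act on CHO-M1 cells that are then activated through the M1 receptor with carbachol, in pH 7.4 buffer containing 50 mM LiCl, for 30 min. IP1 accumulation is quantified by the IP-One immunoassay.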
IMPase Li cell: membrane-permeable IMPase blocker, potentiated with lithium. CHO-M1 cells, IP1 TR-FRET (IP-One), carbachol + lithium. Potency, µM (highest dose often 59.4 µM), for the others: top-dose activity, negative = IMPase inhibition, usual class: inhibitors. actives 0.35% (n = 210,000). AID 1457; active means well fitted curve in the direction sought with a large enough effect; inconclusive means small, poorly fitted or top-dose-only effect, or another doubt; inactive means no such curve, though single readings can be large; an effect the other way counts as inactive or inconclusive;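 further: IP1 builds up when IMPase is blocked and the TR-FRET signal falls; potency means the concentration at half of the fitted maximal effect; plate controls were basal vehicle for no effect and high inhibitor control for full effect; nearly all actives have a fitted effect of over 50% in size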
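Test compounds were applied to CHO-M1 cells previously cultured for 16–30 h at 2000 per well. A small lithium amount accompanied them; after 30 min at 37C, IP1 was quantified by TR-FRET.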
HPGD inh: blocks human HPGD enzyme activity | P15428 | purified HPGD, NADH fluorescence kinetic, PGE2 substrate | Potency, µM, without a hit: top-dose activity change, negative = inhibition, usual class: inhibitors | actives 4.3% (n = 150,000) | AID 894; further: potency means the concentration at half of the fitted maximal effect
Target sequence (P15428 whole entry, looked up): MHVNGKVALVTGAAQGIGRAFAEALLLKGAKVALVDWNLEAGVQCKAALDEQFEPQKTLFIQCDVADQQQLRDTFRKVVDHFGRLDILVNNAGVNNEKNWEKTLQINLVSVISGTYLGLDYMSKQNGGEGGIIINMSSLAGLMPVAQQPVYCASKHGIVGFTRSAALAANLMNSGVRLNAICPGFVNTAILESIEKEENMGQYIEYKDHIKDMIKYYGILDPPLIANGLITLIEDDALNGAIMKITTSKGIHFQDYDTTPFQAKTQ
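NADH formation kinetics: reaction with 30 uM PGE2 and 1 mM NAD+ (final), 20 nM enzyme, Tris-HCl pH 8 with Tween 20, after 15 min compound preincubation at room temperature. Fluorescence change, last versus first of five reads.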
ALDH1A1 block: inhibitors of human aldehyde dehydrogenase 1A1; P00352; AID 1030; Potency, µM (top dose mostly 75.3 µM), for the others: at the top dose activity, negative = inhibition, usual class: inhibitors; actives 7.3% (n = 220,000); Purified ALDH1A1, NADH fluorescence, propionaldehyde substrate;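 further: potency means the concentration at half of the fitted maximal effect; plate controls were no enzyme wells and a reference inhibitor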
PNC inhibitor: inhibitors of perinucleolar compartment assembly. actives 3.1% (n = 140,000). activity change (PNC), negative = inhibition, % at 10 µM. PC3M PTB-GFP, PNC prevalence imaging, 16 h; stronger effect = lower value;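 active means readout at or below -70, meaning at least 70% loss of cells showing the perinucleolar compartment, a nuclear body marking cancer cells; inconclusive means readout between -30 and a set limit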;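 further: plate controls were DMSO wells for no effect and camptothecin positive control wells for full effect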
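Compounds are pinned in duplicate onto adhered PC3M cells stably expressing GFP-tagged PTB and incubated 16 h at 37 C. Cells are then fixed, nuclei stained with Hoechst, and PNC-positive cells counted.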
12-hLO inh: inhibitors of human 12-lipoxygenase (ALOX12); P18054; purified 12-hLO, xylenol orange hydroperoxide absorbance; Potency, µM (titrated, usually from 57.1 µM), for inactives: at the top dose activity change, negative = inhibition, hits mostly inhibitors; actives 0.12% (n = 150,000); active means well fitted curve in the direction sought with a large enough effect; inconclusive means small, poorly fitted or top-dose-only effect, or another doubt; inactive means no such curve, though single readings can be large; an effect the other way counts as inactive or inconclusive; further: potency means the concentration at half of the fitted maximal effect; nearly all actives have a fitted effect of over 55% in size
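Hydroperoxide formation by human 12-lipoxygenase from 40 uM arachidonic acid was followed colorimetrically via ferric-xylenol orange complex, using the 573/405 nm absorbance ratio. Enzyme concentration was 150 nM, with 30 min reaction at room temperature.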
An asterisk follows results filed as active; ? = inconclusive; / = not tested or not shown; [ ] = remark or other dose. Compounds with a hit are over-represented: about 11% of the library has one in this group of screens. Unless noted, the call rests on the fitted dose curve; in most records, active means well fitted inhibition curve with a large enough effect (not every such curve was filed as active); inconclusive means small, poorly fitted or top-dose-only effect, or another doubt; inactive means no such curve, though single readings can be large or run the other way. Unless noted, on the % scale 0 is the no-effect control and ±100 the full control effect.

SMILES	IMPase inh	IMPase Li cell	HPGD inh	ALDH1A1 block	PNC inhibitor	12-hLO inh
Cc1ccc(-c2[nH]nc3c2C(c2ccoc2)C(C#N)=C(N)O3)cc1C (centres undefined)	7.4	34.8%[38.3 µM]	-22.3%	-3.9%	?	-14.9%
O=C(NC1CC1)C1CCN(c2ccc(S(=O)(=O)N3CCOCC3)cc2Cl)CC1	2.7	-0.3%[38.3 µM]	25.1µM*	6.6%	-2.3	5.2%
NNC(=O)c1[nH]c2ccc(Br)cc2c1-c1ccccc1	/	/	/	0.159µM*	/	/
CC1(C)Cc2nc(NC3CCCCC3)c(C#N)cc2CO1	/	5.6%	/	?	/	/
O=c1c(O)c(-c2ccc(O)cc2O)oc2cc(O)cc(O)c12	7.7	8.3%	-24.4%	-12.7%	-22.4	-19.4%
Cc1ccc(C(=O)COC(=O)CCC(=O)Nc2ccc(Oc3ccccc3)cc2)cc1	-0.9	/	/	/	/	/
Cc1cc(Br)ccc1OCC(=O)N1CCCCCC1	9.8	14.2%[38.3 µM]	39.8µM*	?	12.9	-1.3%
CCOC(=O)/C(=C\Nc1ccccc1C(F)(F)F)Sc1ncc(C(F)(F)F)cc1Cl	3.5	47.7%[38.3 µM]	-18.2%	-15.2%	10.7	0.4%
O=c1oc2ccccc2nc1/C=C(O)/C=C\c1ccccc1	-2.9	-0.3%[38.3 µM]	-15.3%	12.6µM*	-28.8	-21.8%
COC(=O)C1=C(C)Nc2[nH]c(=S)[nH]c(=O)c2C1c1ccc(O)cc1 (centres undefined)	/	/	/	23.8µM*	/	/
O=C(c1ccco1)N1CCC2(CC1)CCN(c1ccncc1)CC2	/	9.5%	-7.9%	7.08µM*	/	0.2%
CCCOc1ccc(/C(O)=C2\C(=O)C(=O)N(CCCN(C)C)C23C(=O)N(C)c2ccccc23)cc1 (centres undefined)	-5.5	/	/	?	?	-5.2%
Cc1ccc2ccccc2c1[N+](=O)[O-]	/	-4.1%	-8.6%	-4.8%	/	-4.6%
N=c1ccn2c(n1)OC1C(O)C(CO)OC12 (centres undefined)	/	-6.5%	-10.0%	-11.3%	/	-1.0%
Cc1sc(NC(=O)c2ccccc2)c(C(=O)NC(C)C)c1C	-12.8	20.5%[38.3 µM]	?	?	20.1	-6.4%
c1ccc(Cc2nnc3sc(-c4ccc5c(c4)OCCO5)nn23)cc1	3.5	19.8%[38.3 µM]	?	?	35.6	3.9%
CCOC(=O)/C(=C/c1ccccc1)NC(=O)c1ccco1	?	7.8%	-8.9%	-7.5%	-81.4*	-6.7%
O=C(Nc1nc(N2C(=O)c3ccccc3C2=O)n(-c2ccccc2)n1)c1ccc(F)cc1	12.2	-15.0%[38.3 µM]	-6.6%	20µM*	16.9	0.7%
COc1cc2c(-c3ccc(C)cc3)nc3c(c(C)nn3-c3ccccc3)c2cc1OC	-3.1	/	/	/	/	/
O=c1c(CCc2ccccc2)nc2cncnc2n1Cc1ccccc1	/	?	/	25.1µM*	/	/
O=C(Nc1ccccc1)C(=O)Nc1cccnc1	/	/	/	6.7%	/	/
O=C(CCn1c(=O)[nH]c2ccccc2c1=O)NCCSCc1ccccc1	/	-4.6%	/	4.0%	/	/
O=C(O)CCCn1nc(C(F)(F)F)c2c1CCCCC2	0.7	-24.3%[38.3 µM]	-15.8%	?	-91.6*	-4.2%
c1ccc(Cc2nn3c(-c4ccncc4)nnc3s2)cc1	-4.4	-5.3%[38.3 µM]	28.2µM*	22.4µM*	19.5	1.6%
O=C(CSc1nnc(-c2ccc(F)cc2)o1)Nc1ccc(S(=O)(=O)N2CCCC2)cc1	4.2	-5.4%[38.3 µM]	-10.5%	15.8µM*	3.9	-3.6%
COc1ccc(C(=O)c2oc3ccccc3c2NC(=O)COc2cccc(C)c2C)cc1	-8.1	/	/	/	/	/
CNC(=O)CSc1nnc(-c2cc(C)cc(C)c2)o1	-1.2	27.6%[38.3 µM]	-9.8%	4.4%	-103.2*	-5.1%
O=C(/C=C/Sc1ccccc1)c1ccc(Cl)cc1	-2.8	25.7%[38.3 µM]	-17.2%	?	-17.1	-7.2%
O=C(NCC(c1ccco1)N1CCCCC1)c1ccc2c(c1)S(=O)(=O)c1ccccc1C2=O (centres undefined)	/	13.8%	/	12.6µM*	/	/

Screening data deposited in PubChem BioAssay by National Center for Advancing Translational Sciences (NCATS).
